Measured values taken from PubChem BioAssay (NCI).
About 83,000 compounds went through this panel and 20% of them were active in at least one assay; those are over-represented in the sample as a whole.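 Step 1: grow cells in 96-well plates. Step 2: add test compound at a single concentration. Step 3: incubate 48 h. Step 4: record percent growth.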 The source made the active and inactive calls. Rule for the calls: active = growth percent below 10; inactive = the rest.

These compounds were tested on HCC-2998 colon (assay: NCI-60 one-dose screen, 48 h (100 = growth as untreated, 0 = no growth, -100 = all killed)). Conditions: 10 µM unless noted.

Row | Compound | growth
1 | O=C(c1ccccc1)N(C(=S)NCCc1ccc(Cl)cc1)c1ccccc1 | 101% (inactive)
2 | O=C(Nc1ccc(F)cc1F)c1cc(Br)ccc1O | 13.5% (inactive)
3 | CC[C@]1(O)C[C@@H]2CN(CCc3c([nH]c4ccccc34)[C@@](C(=O)OC)(c3cc4c(cc3OC)N(C)[C@H]3[C@@](O)(C(=O)OC)[C@H](OC(=O)CCCBr)[C@]5(CC)C=CCN6CC[C@]43[C@@H]65)C2)C1 | 9.27% (active)
4 | O=c1oc2ccc(Cl)cc2c(=O)n1-c1ccc(F)cc1F | 34% (inactive)
5 | Fc1cccc(COc2ccc(Nc3ncnc4onc(-c5ccccc5)c34)cc2)c1 | 9.52% (active)
6 | O=C(Nc1ccc(F)cc1F)c1cc(Cl)ccc1O | 23.1% (inactive)
7 | O=C(CCc1nnc2sc(-c3ccc(Cl)cc3Cl)nn12)c1nc2ncccc2[nH]1 | -71.6% (active)
8 | COc1ccc(C2=C(c3cccc(OC)c3)C(=O)c3ccc(C)nc3C2=O)cc1 | 84.6% (inactive)
9 | COc1cc(/C=C2\Oc3cc(OCCCN4CCCC4)ccc3C2=O)cc(OC)c1 | 75.7% (inactive)
10 | Nc1ccn(C2O[C@H](CO)[C@@H](O)[C@H]2O)c(=O)n1 (stereo partly drawn) | 99% (inactive)
11 | COc1cc2nc(-c3cnc(N(C)C)nc3)nc(NC3CCN(Cc4ccccc4)CC3)c2cc1OC | -92.7% (active)
12 | O=c1oc2ccc(I)cc2c(=O)n1-c1ccc(F)cc1F | 26% (inactive)
13 | C1=CC2(C=C1)OC21CCC2(C=CC3(C2)OC3C2CCCCC2)CC1 (stereo not drawn) | 105% (inactive)
14 | COc1ccc2[nH]c(O)c(N=NC(=O)c3oc4ccccc4c3C)c2c1 | 45.5% (inactive)
15 | CCOc1ccc(-c2nonc2NC(=O)c2cccc(C)c2)cc1OCC | 81.8% (inactive)
16 | Cc1cccc2c(=O)c3c(sc12)c(NCCN)nc1ccccc13 | -77.8% (active)
17 | COc1ccc(Cn2c(Br)c3c(c2Br)-c2nc(NC(=O)c4ccc(OC)cc4)sc2CC3)cc1 | 108% (inactive)
18 | O=C(Nc1ccc(Br)cc1F)c1cc(I)ccc1O | 27.4% (inactive)
19 | Cc1ccc2[nH]c(=O)cc(-n3nncc3Cn3c4ccccc4c4ccccc43)c2c1 | 101% (inactive)
20 | COc1ccc(-c2cn[nH]c2-c2ccc(OC)c(O)c2)cc1 | 85.8% (inactive)
21 | O=C(CCc1nnc2sc(COc3ccccc3)nn12)c1nc2ncccc2[nH]1 | 99.8% (inactive)
22 | CCOC(=O)c1c2c(c(C)n1Cc1ccc(OC)cc1)-c1oncc1CC2 | 106% (inactive)
23 | Cc1nc(Nc2ccccn2)sc1C(=O)/C=C/c1ccc(Cl)cc1 | 21.6% (inactive)
